This note sets out measurements from PubChem BioAssay AID602314 (ICCB-Longwood Screening Facility, Harvard Medical School, 2012).

SMILES strings stand for the structures. In all, about 84,000 compounds went through this assay and about 110 (0.13%) were called active. Many of the other results were omitted from the sample, so actives are more common in it than they were. Unmarked numbers belong to inactive results. Rule as the data show it: active = inhibition above about 30% (passing the limit was not always enough); inactive = the rest.

As a reminder, the inhibition is the change of the read-out against control, counted positive when it falls.

This experiment deals with MgrA (MarR family transcriptional regulator), Staphylococcus aureus Newman. As to the kind of experiment: modulators of MgrA DNA binding – biochemical, S. aureus Newman, fluorescence polarization, primary screen (AID 602314).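 Also: 0% = protein plus DNA without compound and 100% = DNA alone without protein; higher means less MgrA bound to DNA so lower polarization.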 The following applies: stronger effect = higher value, concentration not given here.
As for `CN1CCc2c(c(S)[nH]c(=S)c2C#N)C1`, the inhibition is 77.6% (active).
The result for `O=C1CC(c2cccc(Br)c2)c2c(c3ccccc3oc2=O)O1` (stereo not given) reads 13.6%; that for `CCN(CC)P1(=S)OC(C)(C)CC1(C)O` (stereo not given), 0.3%; that for `COc1cccc(N2C(=O)/C(=C/c3ccsc3)C(=O)NC2=S)c1`, 18.1%.
Consider `CCn1cc(C=C(C#N)C#N)c2ccccc21`, for which the inhibition is -2.65%.
Turning to `CCN1C(=O)/C(=C/C=C/c2ccco2)C(=O)NC1=S`, the inhibition is 66.7% (active).
Take `NC1=C(C(=O)OCc2ccccc2)C2(C(=O)Nc3ccc(Br)cc32)c2c(c3ccccc3oc2=O)O1` (stereo not given): the inhibition is -0.3%.
Consider `Cn1c([O-])c([N+](C)(C)C)c(=O)n(C)c1=O`, for which the inhibition is 0.5%.
Regarding `O=C1NC(=O)C(C2(C3C(=O)NC(=O)NC3=O)C(=O)Nc3ccccc32)C(=O)N1`, the inhibition is 1.5%.
With `O=C1CSC(c2ccccc2)c2c(-c3ccccc3)nn(-c3ccccc3)c2N1` (stereo not given) the figure was -0.55%.
